From ChEMBL document CHEMBL3988442, “University of Dundee, Small-Polar-MMV Screening Library” (2021) come the findings set out here.

Set-up in all cases: scale not given: direction of the effect not stated beside the values
Test [1] has as its target Protein translocase subunit SecA (Escherichia coli (strain K12)) (UniProt P10408). Description: Assay to Identify E. coli SecA ATPase Inhibitors. It is filed as functional. The note with it: 30 µM.
The target of test [2] is T1, Ubiquitin-activating enzyme e1, putative (Leishmania donovani (strain BPK282A1)) (UniProt E9BSI1).
T1 sequence (whole entry): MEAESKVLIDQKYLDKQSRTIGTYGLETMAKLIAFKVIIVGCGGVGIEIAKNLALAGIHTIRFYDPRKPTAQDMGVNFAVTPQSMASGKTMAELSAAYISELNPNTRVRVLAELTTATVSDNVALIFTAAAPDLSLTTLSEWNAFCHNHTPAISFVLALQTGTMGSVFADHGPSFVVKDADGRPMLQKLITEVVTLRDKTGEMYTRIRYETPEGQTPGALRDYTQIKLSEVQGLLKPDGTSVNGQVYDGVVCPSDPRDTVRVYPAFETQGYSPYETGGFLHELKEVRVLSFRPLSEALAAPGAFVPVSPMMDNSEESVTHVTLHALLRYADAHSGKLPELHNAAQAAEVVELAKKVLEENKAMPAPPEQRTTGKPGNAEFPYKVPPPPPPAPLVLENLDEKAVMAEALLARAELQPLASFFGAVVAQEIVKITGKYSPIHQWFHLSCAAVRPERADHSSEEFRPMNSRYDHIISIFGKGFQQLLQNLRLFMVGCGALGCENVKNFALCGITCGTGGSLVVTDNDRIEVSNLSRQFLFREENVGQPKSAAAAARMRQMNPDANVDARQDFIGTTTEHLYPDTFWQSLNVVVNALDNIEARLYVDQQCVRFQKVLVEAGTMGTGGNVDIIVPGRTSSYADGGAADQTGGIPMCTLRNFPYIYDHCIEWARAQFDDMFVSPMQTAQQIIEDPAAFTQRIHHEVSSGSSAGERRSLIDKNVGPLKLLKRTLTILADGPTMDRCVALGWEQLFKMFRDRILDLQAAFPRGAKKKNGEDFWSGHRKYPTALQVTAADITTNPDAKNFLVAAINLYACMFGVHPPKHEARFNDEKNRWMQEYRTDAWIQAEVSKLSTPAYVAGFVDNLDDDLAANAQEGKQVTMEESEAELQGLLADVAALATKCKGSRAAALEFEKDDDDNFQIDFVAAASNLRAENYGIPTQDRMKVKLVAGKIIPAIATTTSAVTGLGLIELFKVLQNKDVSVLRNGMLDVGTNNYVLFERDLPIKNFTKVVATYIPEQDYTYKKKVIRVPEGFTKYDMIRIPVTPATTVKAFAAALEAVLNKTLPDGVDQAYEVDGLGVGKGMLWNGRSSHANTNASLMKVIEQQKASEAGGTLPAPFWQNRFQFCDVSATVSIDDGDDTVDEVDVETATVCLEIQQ
In words: Leishmania donovani Ubiquitin Activating Enzyme (LdE1). In kind it is functional. The note with it: 30 µM.

In test [3] the target is AMP-activated protein kinase, AMPK (Homo sapiens) (UniProt P54646+O43741+P54619+Q9UGJ0+Q9Y478+Q13131+Q9UGI9). In words: AMP-dependent Kinase enzyme assay. An in vitro enzyme assay that detects ADP turnover that is directly proportional to AMPK activity. This uses naive AMPK that is activated during the assay with MK-8722. It is filed as functional. The conditions noted are these: 30 µM.

In test [4] the target is Sialic acid-binding Ig-like lectin 9 (Homo sapiens) (UniProt Q9Y336). Description: Hs-Siglec9 ALPHAscreen SOP 20170721. The note with it: 10 µM.
Sequence of Sialic acid-binding Ig-like lectin 9 (Homo sapiens) (Q9Y336 whole entry): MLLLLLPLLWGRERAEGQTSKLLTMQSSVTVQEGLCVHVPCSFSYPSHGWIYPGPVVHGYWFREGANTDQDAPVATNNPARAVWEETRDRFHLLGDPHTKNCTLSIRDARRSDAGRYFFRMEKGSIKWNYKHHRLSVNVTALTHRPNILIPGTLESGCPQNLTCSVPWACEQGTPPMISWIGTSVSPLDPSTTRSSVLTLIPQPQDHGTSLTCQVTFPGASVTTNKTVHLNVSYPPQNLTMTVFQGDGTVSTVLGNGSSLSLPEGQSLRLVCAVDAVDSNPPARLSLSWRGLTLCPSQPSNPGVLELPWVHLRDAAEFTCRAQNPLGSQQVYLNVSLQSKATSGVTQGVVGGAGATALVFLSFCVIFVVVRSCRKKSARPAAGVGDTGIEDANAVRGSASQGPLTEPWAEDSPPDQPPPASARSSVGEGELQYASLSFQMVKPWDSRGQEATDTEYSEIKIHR
A further test concerns Trypanosoma cruzi. Description: Trypanosoma cruzi phosphomannomutase and mannose-1-phosphate guanylyltransferase assay. In kind it is functional. The note with it: 10 µM.
Test [5] concerns the target T2, Arginase-2, mitochondrial (Homo sapiens) (UniProt P78540).
T2 sequence (whole entry): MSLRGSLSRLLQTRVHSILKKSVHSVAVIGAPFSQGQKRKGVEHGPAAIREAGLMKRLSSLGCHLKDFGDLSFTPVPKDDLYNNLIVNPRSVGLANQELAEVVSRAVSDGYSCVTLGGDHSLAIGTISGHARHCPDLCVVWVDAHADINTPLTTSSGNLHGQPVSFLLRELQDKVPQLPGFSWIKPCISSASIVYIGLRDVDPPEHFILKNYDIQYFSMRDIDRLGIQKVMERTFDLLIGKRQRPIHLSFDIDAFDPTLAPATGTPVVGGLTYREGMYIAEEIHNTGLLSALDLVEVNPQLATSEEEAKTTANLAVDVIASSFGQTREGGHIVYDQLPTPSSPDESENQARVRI
Description: in vitro enzyme assay to detect the production of urea directly proportional to the activity of Arginase II. Note: in the data most compounds retested in dose-response had high values. In kind it is functional. The note with it: 33.3 µM.

For test [6], the target named is T3, Proteasome subunit beta (Trypanosoma cruzi) (UniProt O96673).
T3 sequence (whole entry): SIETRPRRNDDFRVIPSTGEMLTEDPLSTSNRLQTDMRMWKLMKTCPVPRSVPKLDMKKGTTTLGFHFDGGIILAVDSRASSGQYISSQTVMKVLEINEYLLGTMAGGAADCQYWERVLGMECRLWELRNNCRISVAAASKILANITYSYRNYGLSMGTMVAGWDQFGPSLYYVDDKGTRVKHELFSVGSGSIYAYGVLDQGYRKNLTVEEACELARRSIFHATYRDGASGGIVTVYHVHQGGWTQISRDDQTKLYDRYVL
In words: Trypanosoma cruzi proteasome chymotrypsin-like activity (TcProtChymo) assay. Note: in the data most compounds retested in dose-response had high values. It is filed as functional. The conditions noted are these: 9.37 µM.

The species named for the next test is Homo sapiens. Description: To identify inhibition of the IFN signalling (Jak-Stat) pathway via expression of an eGFP reporter gene under the control of an IFN-stimulated response element (ISRE) containing MxA promoter. It is filed as functional. The note with it: 30 µM. For orientation: Reporter assays use an easily measured gene product as a stand-in for the process of interest.

Test [7] addresses T4, Tyrosyl-tRNA synthetase, putative (Trypanosoma cruzi (strain CL Brener)) (UniProt Q4DSP6).
T4 sequence (whole entry): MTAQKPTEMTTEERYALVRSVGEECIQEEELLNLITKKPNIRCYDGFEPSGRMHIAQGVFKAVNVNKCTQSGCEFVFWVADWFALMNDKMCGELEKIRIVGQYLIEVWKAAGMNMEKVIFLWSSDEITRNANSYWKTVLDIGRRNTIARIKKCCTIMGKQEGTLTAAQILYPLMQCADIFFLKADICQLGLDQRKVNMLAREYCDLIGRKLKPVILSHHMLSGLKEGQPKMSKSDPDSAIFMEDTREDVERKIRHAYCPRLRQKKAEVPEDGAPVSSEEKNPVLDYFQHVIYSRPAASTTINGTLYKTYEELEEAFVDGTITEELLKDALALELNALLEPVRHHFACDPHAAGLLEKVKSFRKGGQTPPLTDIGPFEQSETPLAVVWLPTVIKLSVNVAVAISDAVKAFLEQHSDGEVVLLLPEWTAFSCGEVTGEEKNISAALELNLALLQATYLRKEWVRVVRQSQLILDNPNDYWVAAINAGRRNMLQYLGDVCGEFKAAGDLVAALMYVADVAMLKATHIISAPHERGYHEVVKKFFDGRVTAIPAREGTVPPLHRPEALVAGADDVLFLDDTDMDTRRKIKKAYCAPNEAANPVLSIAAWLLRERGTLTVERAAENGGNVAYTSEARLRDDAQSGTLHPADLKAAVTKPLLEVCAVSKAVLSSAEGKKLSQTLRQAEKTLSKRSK
In words: Trypanosoma cruzi tyrosyl tRNA synthetase (TcYRS) _High Tyrosine SOP. Note: in the data most compounds retested in dose-response had high values. It is filed as functional. The note with it: 30 µM.

The target of test [8] is T4, Tyrosyl-tRNA synthetase, putative (Trypanosoma cruzi (strain CL Brener)). In words: Trypanosoma cruzi tyrosyl tRNA synthetase (TcYRS) SOP. It is filed as functional. The conditions noted are these: 30 µM.
The target of test [9] is Chromo domain-containing protein 1 (Saccharomyces cerevisiae (strain ATCC 204508 / S288c) (Baker's yeast)) (UniProt P32657). In words: ScCHD-1 Enzyme Inhibition Assay. Note: in the data most compounds retested in dose-response had high values. In kind it is functional. The conditions noted are these: 30 µM.
Sequence of Chromo domain-containing protein 1 (Saccharomyces cerevisiae (strain ATCC 204508 / S288c) (Baker's yeast)) (P32657 whole entry, the tested form may be a part): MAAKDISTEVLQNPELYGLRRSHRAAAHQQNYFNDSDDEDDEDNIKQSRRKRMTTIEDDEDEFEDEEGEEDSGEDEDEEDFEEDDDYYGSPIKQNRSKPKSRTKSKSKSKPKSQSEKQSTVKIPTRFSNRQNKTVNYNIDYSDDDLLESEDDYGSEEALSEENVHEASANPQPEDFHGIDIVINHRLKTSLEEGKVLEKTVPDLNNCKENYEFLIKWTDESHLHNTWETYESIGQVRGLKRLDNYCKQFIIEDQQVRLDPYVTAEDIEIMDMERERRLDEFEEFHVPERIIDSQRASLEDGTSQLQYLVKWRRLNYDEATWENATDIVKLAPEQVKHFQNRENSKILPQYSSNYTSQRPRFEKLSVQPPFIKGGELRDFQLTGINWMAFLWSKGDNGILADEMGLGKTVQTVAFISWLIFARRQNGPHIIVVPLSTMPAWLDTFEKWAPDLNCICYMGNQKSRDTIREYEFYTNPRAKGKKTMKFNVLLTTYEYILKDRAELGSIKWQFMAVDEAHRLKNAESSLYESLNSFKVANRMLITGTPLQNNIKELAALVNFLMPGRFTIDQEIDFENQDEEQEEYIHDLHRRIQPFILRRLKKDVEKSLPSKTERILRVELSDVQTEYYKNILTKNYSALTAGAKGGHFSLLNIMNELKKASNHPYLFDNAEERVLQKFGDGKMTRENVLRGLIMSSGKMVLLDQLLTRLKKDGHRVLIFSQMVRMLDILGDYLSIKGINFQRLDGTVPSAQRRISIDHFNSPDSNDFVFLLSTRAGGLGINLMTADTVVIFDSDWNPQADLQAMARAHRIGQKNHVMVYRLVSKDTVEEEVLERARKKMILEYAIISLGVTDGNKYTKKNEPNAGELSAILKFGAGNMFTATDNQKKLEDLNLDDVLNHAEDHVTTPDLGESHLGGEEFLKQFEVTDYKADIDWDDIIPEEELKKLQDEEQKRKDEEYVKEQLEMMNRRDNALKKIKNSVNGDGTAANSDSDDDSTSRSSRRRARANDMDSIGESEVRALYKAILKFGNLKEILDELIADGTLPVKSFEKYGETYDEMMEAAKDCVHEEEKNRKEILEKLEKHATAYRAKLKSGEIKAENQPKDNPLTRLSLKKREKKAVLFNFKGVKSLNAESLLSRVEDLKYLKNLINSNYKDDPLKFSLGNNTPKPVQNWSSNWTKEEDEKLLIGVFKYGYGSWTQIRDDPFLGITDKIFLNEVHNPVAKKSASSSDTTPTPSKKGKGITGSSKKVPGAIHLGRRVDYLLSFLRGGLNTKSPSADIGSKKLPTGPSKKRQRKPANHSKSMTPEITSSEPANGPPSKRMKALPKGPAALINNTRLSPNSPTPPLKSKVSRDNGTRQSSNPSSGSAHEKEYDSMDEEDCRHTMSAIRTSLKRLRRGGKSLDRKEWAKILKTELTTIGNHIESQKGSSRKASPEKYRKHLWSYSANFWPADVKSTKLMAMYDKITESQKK

For some of these results: Potency and affinity values are given separately.

Sequence of Protein translocase subunit SecA (Escherichia coli (strain K12)) (P10408 whole entry): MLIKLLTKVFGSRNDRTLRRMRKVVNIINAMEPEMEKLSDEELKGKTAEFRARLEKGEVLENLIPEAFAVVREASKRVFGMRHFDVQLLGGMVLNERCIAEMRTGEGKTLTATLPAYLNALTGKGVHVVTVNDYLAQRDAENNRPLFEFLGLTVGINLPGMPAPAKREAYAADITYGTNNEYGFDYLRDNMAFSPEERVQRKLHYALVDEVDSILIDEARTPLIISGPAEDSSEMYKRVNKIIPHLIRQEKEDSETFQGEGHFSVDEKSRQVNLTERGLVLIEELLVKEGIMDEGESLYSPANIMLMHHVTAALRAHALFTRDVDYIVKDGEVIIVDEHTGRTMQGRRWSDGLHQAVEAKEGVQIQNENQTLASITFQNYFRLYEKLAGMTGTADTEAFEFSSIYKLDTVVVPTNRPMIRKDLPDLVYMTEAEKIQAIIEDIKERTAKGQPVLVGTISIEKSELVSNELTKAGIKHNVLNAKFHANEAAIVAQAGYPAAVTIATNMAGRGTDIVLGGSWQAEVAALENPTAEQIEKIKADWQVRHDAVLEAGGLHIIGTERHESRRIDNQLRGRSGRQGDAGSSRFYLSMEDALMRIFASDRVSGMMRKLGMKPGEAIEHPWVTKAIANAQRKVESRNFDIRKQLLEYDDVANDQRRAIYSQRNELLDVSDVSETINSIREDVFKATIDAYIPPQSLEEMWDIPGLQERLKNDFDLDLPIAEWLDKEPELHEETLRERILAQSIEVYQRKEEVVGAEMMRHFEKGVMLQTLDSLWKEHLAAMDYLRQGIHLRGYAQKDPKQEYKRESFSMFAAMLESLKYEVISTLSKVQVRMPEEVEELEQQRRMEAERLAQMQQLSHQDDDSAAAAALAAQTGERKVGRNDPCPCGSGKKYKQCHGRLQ

`Cc1cc(NC(=O)CN2CCc3nn(C)c(=O)cc3C2)on1`: the Percent Effect is -3.81% in [1]; 6.94% in test [2]; -63.3% in test [3]; -0.594% in test [4]; -1.46% with Trypanosoma cruzi; 7.06% in test [5]. Besides, the Percent Effect in test [6] was 13.9%; in the test listed under Homo sapiens, 0.181%; in test [7], -6.32%; in test [8], -5.13%; in test [9], -4.24%.
Turning to `Cc1ccc(C(=O)O)cc1S(=O)(=O)Nc1nn(-c2ccccc2)cc1C`, the Percent Effect is -5.95% in test [1]; 2.74% in test [2]; 9.77% in test [3]; 0.854% in [4]; -5.09% in the test on Trypanosoma cruzi; 0.455% in test [5]. Also, the Percent Effect was 17.6% in [6]; 17.3% in the test listed under Homo sapiens; -10.8% in test [7]; -17.5% in [8]; -5.76% in test [9].
For `CNC(=O)CSc1nc2c(cnn2Cc2ccc(F)cc2)c(=O)[nH]1`, the Percent Effect in test [1] is -1.62%; in [2], 11%; in test [3], 8.78%; in [4] it was 2.62%; in the test on Trypanosoma cruzi, -3.33%; in [5] it was 0%. Besides, the Percent Effect in [6] is 16.5%; in the test listed under Homo sapiens, 33.3%; in test [7], 0%; in test [8], 10%; in test [9] it was -6.75%.
In the case of `O=C(CN1CCCCC1Cn1cccn1)NC1CCN(C2CC2)CC1` (stereo unspecified), the Percent Effect in test [1] was -0.952%; in [2] it was 0%; in [3] it was -4.99%; in test [4] it was 6.13%; in the test on Trypanosoma cruzi it was -1.16%; in test [5], -4.29%. The Percent Effect is 13.3% in test [6]; 1.18% in the test listed under Homo sapiens; 0.529% in [7]; 2.44% in [8]; -1.27% in test [9].
With `NC(=O)C1CCN(C(=O)CCn2ccc3cc(Br)ccc32)CC1`, the Percent Effect in test [1] was -0.921%; in test [2] it was 4.17%; in test [3], -4.65%; in test [4], 21.5%; with Trypanosoma cruzi, 2.43%; in test [5] it was 14.6%. Also, the Percent Effect in [6] was 2.63%; in the test listed under Homo sapiens, -3.52%; in [7], 3.16%; in test [8], 2.56%; in test [9], -4.07%.
In the case of `Cc1noc(C)c1C(=O)N1CCCC1c1c(C)nn(C)c1Cl` (stereo unspecified), the Percent Effect in test [1] was -4.44%; in test [2] it was 7.59%; in test [3], -2.1%; in [4], 8.04%; in the test with Trypanosoma cruzi, 5.38%; in [5], -4.56%. Further, the Percent Effect in test [6] was -1.72%; in the test listed under Homo sapiens it was 4.02%; in test [7], 2.46%; in [8], 8.86%; in test [9], -0.777%.
For the compound `O=C(NCCc1nnc2n1CCC2)NCC1(c2cccc(F)c2)CC1`, the Percent Effect is -7.67% in test [1]; -5.26% in [2]; 5.7% in test [3]; -1.62% in [4]; 2.43% in the test on Trypanosoma cruzi; 0% in test [5]. Further, the Percent Effect in test [6] was -1.44%; in the test filed under Homo sapiens, -9.73%; in test [7], 2.13%; in test [8], 5.2%; in [9] it was 1.42%.
On to `CC1CN(Cc2noc(C3CC3)n2)CCN1Cc1nccn1C` (stereo unspecified), for which the Percent Effect in test [1] is -5.15%; in test [2] it was 2.53%; in [3], -12.8%; in [4] it was 3.3%; in the test with Trypanosoma cruzi, 5.19%; in test [5], -2.66%. In addition, the Percent Effect in test [6] was 1.72%; in the test listed under Homo sapiens, 8.77%; in [7] it was 6.4%; in test [8], 11.4%; in [9], -1.35%.
Regarding `COc1cnc(C2(O)CCN(C(=O)c3ccncc3)CC2)c(OC)n1`, the Percent Effect in test [1] was -4.14%; in test [2], 4.05%; in [3], 8.66%; in [4] it was 2.87%; in the test with Trypanosoma cruzi, 2.77%; in test [5] it was -1.16%. Moreover, the Percent Effect is 3.74% in test [6]; 8.85% in the test filed under Homo sapiens; 2.15% in [7]; 9.09% in test [8]; -11.8% in test [9].
In the case of `COC(=O)c1cccc(C(=O)N2CCN(c3ccccc3F)CC2)n1`, the Percent Effect in [1] was -5.05%; in test [2], 20.8%; in test [3], -7.33%; in test [4], -10.6%; with Trypanosoma cruzi it was 7.59%; in test [5], 1.94%. The Percent Effect in test [6] is 13.9%; in the test filed under Homo sapiens, 15.5%; in test [7] it was 5.29%; in test [8] it was 16.7%; in test [9] it was -10.4%.
In the case of `COCCCn1ccnc1-c1cnc(OC)nc1`, the Percent Effect in [1] was -0.0522%; in test [2], 5.41%; in test [3] it was -3.25%; in [4], 0.687%; in the test with Trypanosoma cruzi, -0.386%; in [5], -3.33%. The Percent Effect in [6] was 21.6%; in the test listed under Homo sapiens, -18.9%; in test [7] it was 6.88%; in test [8] it was 4.88%; in test [9], -3.88%.
